Out of some 350,000 compounds screened, about 1,200 (0.34%) were called active. About 3% were inconclusive and are not listed. The rule behind the calls is not given here. Many of the other results were omitted from the sample, so actives are more common in it than they were.
Each compound was assayed against DNA repair nuclease/redox regulator APEX1 (Homo sapiens) (UniProt P27695) (assay: qHTS Assay for Inhibitors of the Human Apurinic/apyrimidinic Endonuclease 1 (APE1).).
Type: functional

Chain of DNA repair nuclease/redox regulator APEX1 (Homo sapiens) (P27695 whole entry): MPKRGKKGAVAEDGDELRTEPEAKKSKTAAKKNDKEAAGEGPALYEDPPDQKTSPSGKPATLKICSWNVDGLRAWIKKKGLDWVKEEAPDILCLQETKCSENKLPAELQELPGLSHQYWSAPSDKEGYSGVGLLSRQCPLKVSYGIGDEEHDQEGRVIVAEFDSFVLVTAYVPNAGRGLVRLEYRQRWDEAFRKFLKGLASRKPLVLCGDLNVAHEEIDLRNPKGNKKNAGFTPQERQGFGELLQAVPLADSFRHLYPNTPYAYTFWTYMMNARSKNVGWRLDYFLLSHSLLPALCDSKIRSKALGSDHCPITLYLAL

| Structure (SMILES) | Potency |
| --- | --- |
| O=C(Cn1c(=S)[nH]c2ccccc2c1=O)N1CCN(c2ccc(F)cc2)CC1 | 794 µM (active) |
| O=C(O)c1cc(-c2ccc(F)cc2F)ccc1O | inactive |
| CC(=O)OCC(NC(=O)C(Cc1c[nH]c2ccccc12)NC(=O)OC(C)(C)C)C1OC(n2cc(C)c(=O)[nH]c2=O)C(OC(C)=O)C1OC(C)=O (stereo not drawn) | inactive |
